This is a sample that favours compounds with a hit; in the whole collection about 1.3% have one here.
PREPL inh – inhibitors of human prolyl oligopeptidase-like enzyme PREPL. recombinant PREPL, fluorescence polarization activity-based probe. inhibition, % at 5.96 µM. actives 0.68% (n = 320,000). AID 2751;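 also: 0% = enzyme with DMSO and 100% = wells lacking enzyme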
Fam108B counter – Fam108B inhibition, counter-screen for RBBP9 inhibitors; recombinant Fam108B, FP-Rh probe fluorescence polarization; inhibition, % at 9.51 µM; actives 0.33% (n = 300,000); AID 1947;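 active = inhibition above the screen mean inhibition plus 3 SD, computed separately per campaign, cut at about 18% in these data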;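 also: inhibitors lower polarization as less probe binds the enzyme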
LYPLA1 inh – counter-screen for PME1 inhibitors: inhibitors of human LYPLA1; inhibition, % at 5.9 µM; recombinant LYPLA1, FP-Rh probe fluorescence polarization; actives 0.16% (n = 320,000); O75608;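 active = inhibition above the mean of all tested compounds plus 3 SD, set per campaign, cut at about 14% in these data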;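 also: inhibitors block serine hydrolase probe labeling of LYPLA1 so polarization falls; 0% = enzyme with DMSO and 100% = wells lacking LYPLA1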
PME-1 primary – PME-1 (human) inhibition | recombinant PME-1, FP-Rh probe fluorescence polarization | inhibition, % at 5.9 µM | actives 0.53% (n = 320,000) | AID 2130;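 active = inhibition above the campaign mean of all compounds plus 3 SD, cut at about 26% in these data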;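 also: competitive labeling of PME-1 active site by serine hydrolase directed probe; 0% = PME-1 with DMSO and 100% = wells lacking PME-1 enzyme; inhibitors block probe labeling so polarization falls and inhibition rises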
LYPLA2 counter – LYPLA2 (human) inhibition in PME1 counter-screen | O95372 | recombinant LYPLA2, FP-Rh probe fluorescence polarization | inhibition, % at 5.9 µM | actives 0.38% (n = 320,000) | AID 2177;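 active = inhibition above the screen-wide mean plus 3 SD, limit set per campaign, cut at about 26% in these data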;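 also: 0% = LYPLA2 with DMSO and 100% = wells lacking LYPLA2 enzyme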
Target sequence (O95372 whole entry, looked up): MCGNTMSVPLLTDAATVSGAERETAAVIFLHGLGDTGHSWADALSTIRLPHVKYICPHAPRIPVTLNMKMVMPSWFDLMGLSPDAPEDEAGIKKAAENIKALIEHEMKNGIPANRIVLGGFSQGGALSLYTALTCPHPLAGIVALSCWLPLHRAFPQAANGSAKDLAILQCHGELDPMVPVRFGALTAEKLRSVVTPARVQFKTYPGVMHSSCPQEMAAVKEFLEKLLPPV
PREPL inh cf – confirmation of human PREPL enzyme inhibitors; shares compounds with PREPL inh; recombinant PREPL, fluorescence polarization activity probe; inhibition, % at 5.96 µM; actives 67% (n = 2,000);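 also: 0% = protein with DMSO and 100% = wells lacking protein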
* hit, by the source's call; . = no result given. Rule as the data show it, unless noted: active = inhibition above about 43%; inactive = the rest.

SMILES	PREPL inh	Fam108B counter	LYPLA1 inh	PME-1 primary	LYPLA2 counter	PREPL inh cf
O=C(NCCc1c[nH]c2ccccc12)C(=O)NCC(c1ccco1)N1CCN(c2ccccc2)CC1 (centres undefined)	46*	2	-3	5	0	33
COc1ccc(NCc2nn(CC(=O)c3ccc(Br)cc3)c3[n+]2CCCCC3)cc1	51*	1	-3	0	5	55*
CC1(CO)COC(c2ccccc2)=N1 (centres undefined)	8	-1	4	6	3	.
O=C(CCCN1C(=O)c2cccc3cccc(c23)C1=O)NCc1ccco1	5	1	-2	8	0	.
CCN(CC)CCCN1C=C2C(=O)C(C)(OC(=O)CCc3ccccc3)C(=O)C=C2C=C1c1ccc(C#N)cc1 (centres undefined)	43*	4	-1	7	7	30
O=C(O)/C=C\C(=O)Nc1ccc(N2CCN(c3cccc(Cl)c3)CC2)cc1	28	0	2	7	6	.
CCOC(=O)c1ccc2ncc(C(=O)OCC)c(Nc3ccc(N4CCOCC4)cc3)c2c1	45*	-1	3	10	3	42
COCCN1C=C2C(=O)C(C)(OC(=O)CCC(=O)OC)C(=O)C(Br)=C2C=C1c1ccc(OC)cc1 (centres undefined)	64*	3	-1	4	3	36
Cc1ccc2c(CN3CCN(S(=O)(=O)c4ccccc4C(F)(F)F)CC3)cc(=O)oc2c1C	-5	.	0	5	0	.
CCCCC1=CC2=C(c3ccco3)C(=O)C(C)(OC(=O)c3ccc(OC)cc3)C(=O)C2=CN1CCN1CCOCC1 (centres undefined)	59*	2	-2	3	-3	47*
CCCN(CCC)C(=O)CSc1nc2n[nH]c(C)c2c(=N)n1-c1ccc(OCC)cc1	55*	-1	-5	4	-4	41
COCCNC(=O)/C(C#N)=C/c1c(N2CCN(c3ccc(OC)cc3)CC2)nc2c(C)cccn2c1=O	54*	6	2	6	5	49*
Cc1noc(C)c1S(=O)(=O)Nc1ccc2c(c1)C(=O)N([C@H](C)CO)C[C@H](C)[C@@H](CN(C)C(=O)Nc1ccc(C(F)(F)F)cc1)O2	55*	.	.	.	.	50*
Cc1cc(NC(=O)Nc2cc(F)ccc2F)no1	12	-4	-3	2	-8	.
CCN=c1scc(C)n1/N=C/c1ccc(O)c(O)c1O	12	5	-4	-4	-9	.
CCN(CC)c1ccc(S(=O)(=O)N2CCOCC2)cc1NC(=O)CSc1n[nH]c(N)n1	14	-1	-5	5	-8	.
CCc1ccc(-c2csc(NC(=O)C3=NN(c4ccccc4)C(=O)CC3)n2)cc1	44*	1	-2	-1	2	37
C=C1/C=C(\C)[C@](C)(O)C[C@H](O)CC(=O)[C@H](O)[C@@H](O)[C@H](C)C[C@H](C)OC(=O)/C(C)=C/CC/C=C/[C@@H]2O[C@H]2C[C@H](C)C1	9	.	.	.	.	.
O=C(C1=C[C@@H](c2ccc(C(F)(F)F)cc2)C[C@@H](OCc2ccc(CO)cc2)O1)N1CCN(Cc2ccccc2)CC1	52*	1	-2	0	-2	57*
O=C(NNC(=O)c1ccccc1Cl)c1ccc2c(c1)OCCO2	11	.	.	.	.	.
CN(Cc1ccccc1)C(=O)COC(=O)C1CCN(S(=O)(=O)c2cccs2)CC1	2	3	2	7	-1	.
CC(c1nc2ccccc2n1Cc1ccccc1)N1CCCCC1 (centres undefined)	1	2	3	5	10	.
CCOC(=O)c1c(NC(=O)CN2C(=O)NC3(CCCC3)C2=O)sc(C)c1CC	2	-3	-5	-4	-5	.
COc1cc(NC(=O)CN2C(=O)NC(C)(c3ccc4ccccc4c3)C2=O)c(C)cc1[N+](=O)[O-] (centres undefined)	58*	-3	-14	-7	-22	42
COc1ccccc1-[n+]1c(C)cc(/C=C2\Sc3ccccc3N2C)cc1C	64*	-3	-1	-3	5	71*

Screens from PubChem BioAssay.
